# Experimental data: PubChem BioAssay (NCATS)
# Values joined by “and” are separate entries in the source; they are usually repeats but may differ in a detail not shown here. Equal entries are not always repeated. Unmarked numbers belong to inactive results. Inconclusive results are not listed. Some structures have more than one record in an assay (separate samples or runs), and their calls can disagree. Active and inactive are the calls of the source. The call rests on the fitted dose curve; in most records, active means well fitted curve in the direction sought with a large enough effect; inconclusive means small, poorly fitted or top-dose-only effect, or another doubt; inactive means no such curve, though single readings can be large; an effect the other way counts as inactive or inconclusive.
# Legend:
# [1] = qHTS Assay for Identifying Gametocytocidal Compounds (AID 743244); further: potency means the concentration at half of the fitted maximal effect;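 on max response: on the % scale 0 is the no-effect control and ±100 the full control effect; actives lower the fluorescent signal which means gametocytes are killed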; details: P. falciparum 3D7 stage III-V gametocytes, alamarBlue, 72 h; max response: hits give low values
# How it was run: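 3D7 gametocytes, stages III–V, 20,000/well; cpd 72 h, 37 °C/5% CO2; + alamarBlue 24 h; fluor. Ex 525/Em 598.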
# [2] = target: T1, Hexokinase-4 (Homo sapiens) + Glucokinase regulatory protein (Homo sapiens) (UniProt P35557+Q14397); test: qHTS assay for inhibitors of recombinant human GCK-GKRP interaction: ADP-Glo assay (AID 743206);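 further: plate controls were DMSO plus enzyme for no effect and no enzyme for full effect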
# How it was run: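 Pin-transferred compounds meet a 15 nM GST-GCK/15 nM FLAG-GKRP/2 uM S6P mix (dispense concentrations). ATP is then added to 0.4 mM final with 5 mM glucose, and the reaction runs 60 min at room temperature. ADP is quantified luminescently.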
# [3] = target: T1, Hexokinase-4 (Homo sapiens) + Glucokinase regulatory protein (Homo sapiens); test: qHTS assay for inhibitors of recombinant human GCK-GKRP interaction: HTRF assay (AID 743207);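 further: 0% = DMSO with GCK present and -100% = DMSO wells lacking GCK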
# How it was run: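 HTRF read-out (ex 320 nm; 615/665 nm emission) after 60 min RT equilibration of 5 nM GST-GCK, 5 nM FLAG-GKRP, 2 uM S6P, compound and anti-FLAG/anti-GST detection antibodies; signal normalized between DMSO wells with and without GCK.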
# [4] = qHTS assay for cell viability of HEK293 cells (AID 743288); details: ATP luminescence (CellTiter-Glo), 18 h, hits give low values; further: on the % scale 0 is the no-effect control and ±100 the full control effect; nearly all actives have a fitted effect of over 50% in size
# How it was run: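 ATP luminescence (CellTiter-Glo) reports metabolically competent cell number after parental HEK293 cells, 2,000/well, were treated with DMSO-dissolved compounds for 18 h at 37 C; reagent incubation 30 min, room temperature.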
# [5] = qHTS assay for cell viability of the p53RE-bla HCT-116 cell line (AID 743292); further: on the % scale 0 is the no-effect control and ±100 the full control effect; nearly all actives have a fitted effect of over 55% in size
# How it was run: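 CellSensor p53RE-bla HCT-116 cells (4,000/well) pre-incubated 5 h at 37 C, then exposed to compounds in DMSO for 16 h at 37 C. Viability read as ATP content by CellTiter-Glo luminescence after 30 min at room temperature.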
# T1 sequence (P35557 whole entry, looked up): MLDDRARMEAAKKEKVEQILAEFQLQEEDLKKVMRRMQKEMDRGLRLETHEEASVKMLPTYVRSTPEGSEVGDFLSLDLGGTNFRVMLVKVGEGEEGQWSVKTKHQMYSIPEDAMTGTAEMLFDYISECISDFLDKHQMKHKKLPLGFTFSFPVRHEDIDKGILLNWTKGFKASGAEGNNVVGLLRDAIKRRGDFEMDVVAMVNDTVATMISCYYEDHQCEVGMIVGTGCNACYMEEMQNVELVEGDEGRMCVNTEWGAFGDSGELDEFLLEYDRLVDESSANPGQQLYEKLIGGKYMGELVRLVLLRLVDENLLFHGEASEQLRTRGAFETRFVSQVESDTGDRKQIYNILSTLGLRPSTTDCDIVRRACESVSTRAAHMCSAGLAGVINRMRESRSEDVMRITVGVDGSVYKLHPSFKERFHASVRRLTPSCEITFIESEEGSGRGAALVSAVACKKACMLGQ
# T1 sequence (Q14397 whole entry, looked up): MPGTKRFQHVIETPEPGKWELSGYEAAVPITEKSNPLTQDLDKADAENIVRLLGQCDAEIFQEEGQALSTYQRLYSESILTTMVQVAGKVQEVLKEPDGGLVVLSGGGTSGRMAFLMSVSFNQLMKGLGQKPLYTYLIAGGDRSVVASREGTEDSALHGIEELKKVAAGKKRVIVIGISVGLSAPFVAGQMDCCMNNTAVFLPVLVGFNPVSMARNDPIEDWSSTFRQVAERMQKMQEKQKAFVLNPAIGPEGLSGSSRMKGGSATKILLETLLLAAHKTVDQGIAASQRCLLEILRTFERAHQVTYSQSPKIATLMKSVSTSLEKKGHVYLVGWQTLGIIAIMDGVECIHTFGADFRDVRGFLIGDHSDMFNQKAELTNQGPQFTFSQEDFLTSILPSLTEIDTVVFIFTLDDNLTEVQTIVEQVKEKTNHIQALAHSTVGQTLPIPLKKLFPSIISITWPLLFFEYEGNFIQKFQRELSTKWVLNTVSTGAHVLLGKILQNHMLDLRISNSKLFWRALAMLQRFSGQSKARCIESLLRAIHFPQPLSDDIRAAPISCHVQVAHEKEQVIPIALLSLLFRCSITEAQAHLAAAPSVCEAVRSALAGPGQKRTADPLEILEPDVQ
structure (smiles),measurement,setting,value
CCCCc1ncc(/C=C(\Cc2cccs2)C(=O)O)n1Cc1ccc(C(=O)O)cc1,max response,[1],-3.3%
CO/N=C(\C(=O)N[C@@H]1C(=O)N2C(C(=O)O)=C(CSc3nc(=O)c(O)nn3C)CS[C@H]12)c1csc(N)n1,max response,[1],-6.47%
CC(=O)CCC(=O)O,max response,[1],13.5%
COc1ccc(Cl)cc1C(=O)NCCc1ccc(S(=O)(=O)NC(=O)NC2CCCCC2)cc1,outcome,[2],inactive
same,outcome,[3],inactive
same,max response,[1],54% and 5.04%
same,max response,[4],-4.82%
same,Potency,[5],inactive
CC(=O)NC(Cc1ccccc1)C(=O)O (stereo not given),max response,[1],-1.78%
CCC(=O)Nc1ccc(O)cc1,max response,[1],7.2%
CCN(CC)C(=O)Nc1ccc(OCC(O)CNC(C)(C)C)c(C(C)=O)c1 (stereo not given),max response,[1],-3.18%
N[C@@H](CSSC[C@H](N)C(=O)O)C(=O)O,max response,[1],13.6%
CC(C)c1c(C(=O)Nc2ccccc2)c(-c2ccccc2)c(-c2ccc(F)cc2)n1CC[C@@H](O)C[C@@H](O)CC(=O)O,max response,[1],-14.7%
COc1ccc(S(=O)(=O)Nc2nnc(CC(C)C)s2)cc1,max response,[1],7.52% and 10.3%
CNC(=O)Oc1ccc2c(c1)[C@]1(C)CCN(C)[C@@H]1N2C,outcome,[2],inactive
same,outcome,[3],inactive
same,max response,[4],-7.46%
same,Potency,[5],inactive
C[C@@H]1C[C@H]2[C@@H]3C[C@H](F)C4=CC(=O)C=C[C@]4(C)[C@@]3(F)[C@@H](O)C[C@]2(C)[C@@]1(O)C(=O)CO,max response,[1],2.1%
NS(=O)(=O)c1cc2c(cc1C(F)(F)F)NC(Cc1ccccc1)NS2(=O)=O (stereo not given),max response,[1],5.19%
OC[C@H]1O[C@@H](O[C@@H]2[C@@H](CO)O[C@](O)(CO)[C@H]2O)[C@H](O)[C@@H](O)[C@H]1O,max response,[1],-3.99%
COc1cc(C)c(Cc2cnc(N)nc2N)cc1OC,max response,[1],-2.96%
CC1CC(OC(=O)C(O)c2ccccc2)CC(C)(C)N1C (stereo not given),max response,[1],12.1% and 4.11%
C[C@]12CC[C@@H]3c4ccc(O)cc4CC[C@H]3[C@@H]1CC[C@@H]2OC(=O)CCC1CCCC1,max response,[1],-9.98% and 14%
CN(C)CCC=C1c2ccccc2CCc2ccccc21,outcome,[2],inactive
same,outcome,[3],inactive
same,max response,[4],-2.39% and -37.1%
same,Potency,[5],inactive
CC(C)(C)C(=O)NCCCC(=O)O,max response,[1],2.51%
CCCOC(=O)c1ccccc1,max response,[1],-2.44%
CCCCN1CCCC[C@H]1C(=O)Nc1c(C)cccc1C,max response,[1],12.1%
O=C(O)[C@H](O)c1ccccc1,max response,[1],17.9%
C[C@]12C[C@H](O)[C@H]3[C@@H](CCC4=CC(=O)CC[C@@]43C)[C@@H]1CC[C@@H]2C(=O)CO,outcome,[2],inactive
same,outcome,[3],inactive
same,max response,[1],-3.84% and -1.24%
same,max response,[4],-14.2% and 1.25%
same,Potency,[5],inactive
O=c1cc(CO)occ1O,max response,[1],1.55% and -0.506%
O=C(O)CN1C(=O)c2cccc3cccc(c23)C1=O,max response,[1],0.25%
O=C(O)c1ccccn1,max response,[1],-0.573%
CC(C)(O)c1ccccc1CC[C@@H](SCC1(CC(=O)O)CC1)c1cccc(/C=C/c2ccc3ccc(Cl)cc3n2)c1,max response,[1],-7.08%
C[C@]12CC[C@@H]3c4ccc(O)cc4CC[C@H]3[C@@H]1CCC2=O,outcome,[2],inactive
same,max response,[1],-6.45% and 30.5%
same,max response,[4],-13%
same,Potency,[5],inactive
COc1ccccc1O,max response,[1],-0.65%
same,max response,[4],2.42% and 2.72% and -4.36%
same,Potency,[5],inactive
[O-][n+]1cccc(CO)c1,max response,[1],-4.23%
Cc1cccc(Nc2cc(Cl)nc(SCC(=O)O)n2)c1C,max response,[1],-1.09%
same,max response,[4],-9.34%
same,Potency,[5],inactive
N[C@H]1C(O)O[C@H](CO)[C@@H](O)[C@@H]1O (stereo not given in full),max response,[1],-9.09%
Cc1cc(CC(=O)O)n(C)c1C(=O)c1ccc(Cl)cc1,max response,[1],5.09% and -10.7%
same,max response,[4],2.85%
same,Potency,[5],inactive
CCCCC(CC)COC(=O)c1ccccc1O (stereo not given),max response,[1],10.2%
same,max response,[4],-7.63%
same,Potency,[5],inactive
Cc1cc2nc3c(=O)[nH]c(=O)nc-3n(C[C@H](O)[C@H](O)[C@H](O)CO)c2cc1C,max response,[1],33.2% and 6.89%
same,max response,[4],-6.02%
same,Potency,[5],inactive
CCOc1ccc2ccccc2c1C(=O)N[C@@H]1C(=O)N2[C@@H]1SC(C)(C)[C@@H]2C(=O)O,max response,[1],-1.05%
[Cl][In]([Cl])[Cl],max response,[1],-7.04% and -5.36%
same,max response,[4],7.88%
same,Potency,[5],inactive
NC(=O)N/N=C/c1ccc([N+](=O)[O-])o1,Potency,[1],35.5 µM (active)
same,max response,[1],4.19%
same,max response,[4],-5.04% and -17.6%
same,Potency,[5],inactive
